37 compounds from the supplement of paper PMC8975748 can be followed below.

The structures appear in SMILES notation. Where a name gives a salt, the structure may show the parent alone. ± gives the standard deviation of the averaged measurements.

The first test has as its system Saccharomyces cerevisiae BY4741 SeMeCo community. Put plainly: mean cell size (pixel area) (pixels); higher = larger cells. The following applies: 10 µM; 24 h; SM minimal medium. In a few lines: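 The test system was a fluorescent Saccharomyces cerevisiae BY4741 community with four plasmids, each restoring one auxotrophy and carrying a fluorescent marker. Cells were grown for 24 h in SM medium with drug at a final 10 µM in 384-well plates, then fixed with paraformaldehyde and imaged by automated confocal microscopy for Harmony analysis of mean cell pixel area per well. Values represent the average of 3 replicates. Same SeMeCo high-content imaging drug screen: Selleck FDA-approved drugs at 10 µM, 24 h in SM medium, 384-well plates, 3 replicates.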
`CN(C)[C@@H](CCOc1cccc2ccccc12)c1ccccc1` [Dapoxetine HCl] registered a mean cell size of 12.3 ± 0.037.

With `CC1(C)S[C@@H]2[C@H](NC(=O)Cc3ccccc3)C(=O)N2[C@H]1C(=O)O.CCN(CC)CCOC(=O)c1ccc(N)cc1` [Penicillin G Procaine], the mean cell size came out at 12.2 ± 0.22.

With `CC(=O)Oc1ccccc1C(=O)O` [Aspirin], the mean cell size is 12.5 ± 0.23.

As for `Nc1ccc(S(=O)(=O)Nc2ccnn2-c2ccccc2)cc1` [Sulfaphenazole], the mean cell size amounted to 12.54 ± 0.079.

`C[C@@H]1CC(=O)NN=C1c1ccc(NN=C(C#N)C#N)cc1` [Levosimendan] returned a mean cell size of 12.5 ± 0.19.

Take `CN1CCN(CCCN2c3ccccc3Sc3ccc(C(F)(F)F)cc32)CC1` [Trifluoperazine 2HCl]: the mean cell size was determined as 12.1 ± 0.41.

`COc1ccc2c(c1)c(CC(=O)OCC(=O)O)c(C)n2C(=O)c1ccc(Cl)cc1` [Acemetacin] came in with a mean cell size of 12.45 ± 0.094.

With `CC[C@H]1OC(=O)[C@H](C)[C@@H](O[C@H]2C[C@@](C)(OC)[C@@H](O)[C@H](C)O2)[C@H](C)[C@@H](O[C@@H]2O[C@H](C)C[C@H](N(C)C)[C@H]2O)[C@](C)(O)C[C@@H](C)CN(C)[C@H](C)[C@@H](O)[C@]1(C)O` [Azithromycin], the mean cell size amounted to 12.5 ± 0.14.

On to `Clc1ccccc1C(c1ccccc1)(c1ccccc1)n1ccnc1` [Clotrimazole], for which the mean cell size stood at 11.89 ± 0.097.

In turn, `CO/N=C(\C(=O)N[C@@H]1C(=O)N2C(C(=O)O)=C(CSc3nc(=O)c(O)nn3C)CS[C@H]12)c1csc(N)n1` [Ceftriaxone Sodium Trihydrate] displayed a mean cell size of 12.23 ± 0.09.

Compound `C[C@H](NCc1ccc(OCc2cccc(F)c2)cc1)C(N)=O` [Safinamide] gave a mean cell size of 12.47 ± 0.075.

Compound `CCOC(=O)C1=C(C)NC(C)=C(C(=O)OC)C1c1cccc(Cl)c1Cl` (configuration not stated) [Felodipine] came in with a mean cell size of 12.57 ± 0.072.

Consider `C[C@@H](O)[C@H]1C(=O)N2C(C(=O)O)=C([C@H]3CCCO3)S[C@H]12` [Faropenem Sodium], for which the mean cell size was 12.39 ± 0.088.

For `O=C1CCc2cc(OCCCCc3nnnn3C3CCCCC3)ccc2N1` [Cilostazol], the mean cell size came out at 12.32 ± 0.082.

The compound `COc1cc(NS(=O)(=O)c2ccc(N)cc2)ncn1` [Sulfamonomethoxine] had a mean cell size of 12.3 ± 0.041.

In turn, `Nc1nc2ccc(OC(F)(F)F)cc2s1` [Riluzole] yielded a mean cell size of 12.6 ± 0.14.

With `NC(=O)N1c2ccccc2CC(=O)c2ccccc21` [Oxcarbazepine], the mean cell size worked out at 12.4 ± 0.25.

Regarding `CCCCC(F)(F)[C@@]1(O)CC[C@H]2[C@@H](CC(=O)[C@@H]2CCCCCCC(=O)O)O1` [Lubiprostone], the mean cell size was 12.6 ± 0.28.

With `CCCCCc1ccc(C)cc1O` [Amylmetacresol], the mean cell size was determined as 12.4 ± 0.14.

In the case of `O=C(O)CCC(=O)Nc1ccc(S(=O)(=O)Nc2nccs2)cc1` [Succinylsulfathiazole], the mean cell size was found to be 12.52 ± 0.1.

On to `N[C@@H]1CONC1=O` [D-Cycloserine], for which the mean cell size is 11.8 ± 0.15.

In turn, `CCOC(=O)C1=C[C@]2(CC)CCCN3CCc4c(n1c1ccccc41)[C@@H]32` [Vinpocetine] gave a mean cell size of 12.3 ± 0.23.

As for `COc1ccc2cc(C(=O)O)ccc2c1` [6-Methoxy-2-naphthoic acid], the mean cell size is 13.4 ± 0.15.

`CCC(=O)c1c(O)cc(O)cc1O` [Flopropione] came in with a mean cell size of 12.5 ± 0.18.

For `Oc1c(Cl)cc(Cl)c(Cl)c1Cc1c(O)c(Cl)cc(Cl)c1Cl` [Hexachlorophene], the mean cell size came to 12.08 ± 0.11.

Compound `CCCCCCCCc1ccc(CCC(N)(CO)CO)cc1` [Fingolimod] came in with a mean cell size of 12.1 ± 0.37.

On to `CC1(C)S[C@@H]2[C@H](NC(=O)[C@H](N)c3ccc(O)cc3)C(=O)N2[C@H]1C(=O)O` [Amoxicillin], for which the mean cell size was determined as 12.6 ± 0.28.

`CC[C@@]1(O)C(=O)OCc2c1cc1n(c2=O)Cc2cc3c(CN(C)C)c(O)ccc3nc2-1` [Topotecan HCl] displayed a mean cell size of 12.5 ± 0.14.

Consider `CCC(C)(C)C(=O)O[C@H]1C[C@@H](C)C=C2C=C[C@H](C)[C@H](CC[C@@H]3C[C@@H](O)CC(=O)O3)[C@H]21` [Simvastatin], for which the mean cell size is 11.7 ± 0.28.

The compound `CO/N=C(\C(=O)N[C@@H]1C(=O)N2C(C(=O)O)=C(CSc3nc(C)c(CC(=O)O)s3)CS[C@H]12)c1csc(N)n1` [Cefodizime Sodium] returned a mean cell size of 12.4 ± 0.13.

The compound `CNCC[C@H](Oc1cccc2ccccc12)c1cccs1` [Duloxetine] came in with a mean cell size of 12.3 ± 0.34.

`C1N2CN3CN1CN(C2)C3` [Methenamine] had a mean cell size of 12.21 ± 0.073.

In turn, `O=C(Nc1cccc(C2=NCCN2)c1)Nc1cccc(C2=NCCN2)c1` [Imidocarb dipropionate] yielded a mean cell size of 12.1 ± 0.27.

With `CCc1c2c(nc3ccc(OC(=O)N4CCC(N5CCCCC5)CC4)cc13)-c1cc3c(c(=O)n1C2)COC(=O)[C@]3(O)CC` [Irinotecan HCl Trihydrate], the mean cell size was found to be 12.5 ± 0.15.

As for `C/C=C\c1ccc(O)c(OC)c1` [Isoeugenol], the mean cell size turned out to be 12.02 ± 0.031.

The test system is the same in a further test. Put plainly: z-score of prototroph abundance vs DMSO median; higher = larger share of this subpopulation than in DMSO controls. The note with it: 10 µM; 24 h; SM minimal medium; subpopulation (auxotrophy): Prototroph. In short, it runs like this: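 A Saccharomyces cerevisiae BY4741 community carried four plasmids, each restoring one auxotrophy and encoding a distinct fluorescent protein. It was pre-grown overnight to OD600 1.0, diluted to 0.3, and 70 µl was added to 384-well plates acoustically predosed with library drugs (10 µM final), then grown 24 h in minimal SM medium. Cells were paraformaldehyde-fixed and imaged by automated confocal microscopy, with single-auxotroph fluorescent strains setting thresholds and autofluorescence correction. Each subpopulation's abundance was scored as a z-score against the vehicle-well median.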
For the compound `CN(C)[C@@H](CCOc1cccc2ccccc12)c1ccccc1` [Dapoxetine HCl], the “z-score of prototroph abundance” value worked out at 0.05.

As to `CC1(C)S[C@@H]2[C@H](NC(=O)Cc3ccccc3)C(=O)N2[C@H]1C(=O)O.CCN(CC)CCOC(=O)c1ccc(N)cc1` [Penicillin G Procaine], the “z-score of prototroph abundance” value is -1.56.

Regarding `Nc1ccc(S(=O)(=O)Nc2ccnn2-c2ccccc2)cc1` [Sulfaphenazole], the “z-score of prototroph abundance” value was determined as 0.15.

Consider `C[C@@H]1CC(=O)NN=C1c1ccc(NN=C(C#N)C#N)cc1` [Levosimendan], for which the “z-score of prototroph abundance” value was -0.07.

For `CCN1CCC[C@H]1CNC(=O)c1cc(S(N)(=O)=O)ccc1OC` [Levosulpiride], the “z-score of prototroph abundance” value stood at 0.49.

Turning to `CC[C@H]1OC(=O)[C@H](C)[C@@H](O[C@H]2C[C@@](C)(OC)[C@@H](O)[C@H](C)O2)[C@H](C)[C@@H](O[C@@H]2O[C@H](C)C[C@H](N(C)C)[C@H]2O)[C@](C)(O)C[C@@H](C)CN(C)[C@H](C)[C@@H](O)[C@]1(C)O` [Azithromycin], the “z-score of prototroph abundance” value was -0.03.

For `Clc1ccccc1C(c1ccccc1)(c1ccccc1)n1ccnc1` [Clotrimazole], the “z-score of prototroph abundance” value was -9.07.

With `CO/N=C(\C(=O)N[C@@H]1C(=O)N2C(C(=O)O)=C(CSc3nc(=O)c(O)nn3C)CS[C@H]12)c1csc(N)n1` [Ceftriaxone Sodium Trihydrate], the “z-score of prototroph abundance” value was found to be 0.45.

As to `C[C@H](NCc1ccc(OCc2cccc(F)c2)cc1)C(N)=O` [Safinamide], the “z-score of prototroph abundance” value is -0.89.

With `CCOC(=O)C1=C(C)NC(C)=C(C(=O)OC)C1c1cccc(Cl)c1Cl` (configuration not stated) [Felodipine], the “z-score of prototroph abundance” value came out at 2.53.

Take `C[C@@H](O)[C@H]1C(=O)N2C(C(=O)O)=C([C@H]3CCCO3)S[C@H]12` [Faropenem Sodium]: the “z-score of prototroph abundance” value is -1.08.

On to `O=C1CCc2cc(OCCCCc3nnnn3C3CCCCC3)ccc2N1` [Cilostazol], for which the “z-score of prototroph abundance” value came to 0.97.

As for `COc1cc(NS(=O)(=O)c2ccc(N)cc2)ncn1` [Sulfamonomethoxine], the “z-score of prototroph abundance” value is 0.

As to `Nc1nc2ccc(OC(F)(F)F)cc2s1` [Riluzole], the “z-score of prototroph abundance” value amounted to 0.62.

Turning to `NC(=O)N1c2ccccc2CC(=O)c2ccccc21` [Oxcarbazepine], the “z-score of prototroph abundance” value came to 0.37.

`CCCCC(F)(F)[C@@]1(O)CC[C@H]2[C@@H](CC(=O)[C@@H]2CCCCCCC(=O)O)O1` [Lubiprostone]: the “z-score of prototroph abundance” value came out at 1.04.

Consider `CCCCCc1ccc(C)cc1O` [Amylmetacresol], for which the “z-score of prototroph abundance” value is -0.1.

As to `CCN(CC)CCOC(=O)c1ccc(N)cc1` [Procaine HCl], the “z-score of prototroph abundance” value was determined as 0.84.

`O=C(O)CCC(=O)Nc1ccc(S(=O)(=O)Nc2nccs2)cc1` [Succinylsulfathiazole]: the “z-score of prototroph abundance” value was found to be 0.73.

Take `N[C@@H]1CONC1=O` [D-Cycloserine]: the “z-score of prototroph abundance” value is -0.18.

With `CCOC(=O)C1=C[C@]2(CC)CCCN3CCc4c(n1c1ccccc41)[C@@H]32` [Vinpocetine], the “z-score of prototroph abundance” value is -0.9.

Turning to `COc1ccc2cc(C(=O)O)ccc2c1` [6-Methoxy-2-naphthoic acid], the “z-score of prototroph abundance” value was determined as 2.36.

With `CCC(=O)c1c(O)cc(O)cc1O` [Flopropione], the “z-score of prototroph abundance” value amounted to 0.7.

`Oc1c(Cl)cc(Cl)c(Cl)c1Cc1c(O)c(Cl)cc(Cl)c1Cl` [Hexachlorophene]: the “z-score of prototroph abundance” value was -5.27.

With `CCCCCCCCc1ccc(CCC(N)(CO)CO)cc1` [Fingolimod], the “z-score of prototroph abundance” value came out at 2.04.

For `CC1(C)S[C@@H]2[C@H](NC(=O)[C@H](N)c3ccc(O)cc3)C(=O)N2[C@H]1C(=O)O` [Amoxicillin], the “z-score of prototroph abundance” value is -0.05.

Turning to `CCC(C)(C)C(=O)O[C@H]1C[C@@H](C)C=C2C=C[C@H](C)[C@H](CC[C@@H]3C[C@@H](O)CC(=O)O3)[C@H]21` [Simvastatin], the “z-score of prototroph abundance” value is -1.66.

As to `CO/N=C(\C(=O)N[C@@H]1C(=O)N2C(C(=O)O)=C(CSc3nc(C)c(CC(=O)O)s3)CS[C@H]12)c1csc(N)n1` [Cefodizime Sodium], the “z-score of prototroph abundance” value is 0.26.

With `CNCC[C@H](Oc1cccc2ccccc12)c1cccs1` [Duloxetine], the “z-score of prototroph abundance” value was found to be 0.49.

As for `C1N2CN3CN1CN(C2)C3` [Methenamine], the “z-score of prototroph abundance” value is -0.97.

Consider `CCc1c2c(nc3ccc(OC(=O)N4CCC(N5CCCCC5)CC4)cc13)-c1cc3c(c(=O)n1C2)COC(=O)[C@]3(O)CC` [Irinotecan HCl Trihydrate], for which the “z-score of prototroph abundance” value is -0.17.

On to `C/C=C\c1ccc(O)c(OC)c1` [Isoeugenol], for which the “z-score of prototroph abundance” value was -0.36.
